In the library only some 17% were active in any assay of this set; here they are far more common.
HepG2 viability = counter-screen for TGF-b inhibitors: cytotoxicity in HepG2 cells; Potency, µM (doses to about 46.1 µM), inactives show at the top dose activity change, negative = cytotoxicity, actives largely listed as cytotoxic; 410,000 compounds, 0.76% hits; HepG2 CAGA-GFP viability, ATP luminescence, 18 h; AID 588856
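HepG2 CAGA-GFP cells (1000/well, DMEM with 1% FBS) received compound, then TGF-beta at 500 pg/mL final, and were incubated 18 hours at 37 degrees C. Viability was read by CellTiter-Glo luminescence. Media-only wells were set as complete cell-killing and DMSO as no toxicity.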
S2 tox = viability counter-screen for ATXN expression inhibitors; S2 cells (HEK-293 line with an ATXN2-luciferase reporter) viability, CellTiter-Fluor protease fluorescence, 24 h; Potency, µM (titrated, usually from 56.7 µM), hits mostly cytotoxic; 400,000 compounds, 0.49% hits; AID 651635; also: nearly all actives have a fitted effect of over 40% in size
ATXN2 expr inh = ATXN2 expression inhibition; Potency, µM (highest dose often 57 µM), for inactives: at the highest dose activity change, negative = inhibition, most hits filed as inhibitors; 360,000 compounds, 0.72% hits; HEK-293 ATXN2-luciferase reporter, luminescence, 24 h; also: % is scaled to controls: 0 for no effect and ±100 for the full control effect; nearly all actives have a fitted effect of over 55% in size
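ATXN2-luciferase reporter cells (luciferase flanked by upstream and downstream ATXN2 gene portions) were treated 24 h at 37 °C with compounds at up to 57 uM. SteadyGlo luminescence gave expression; GF-AFC fluorescence gave viability.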
TDP1 cell noCPT = qHTS for Inhibitors of human tyrosyl-DNA phosphodiesterase 1 (TDP1): qHTS in cells in absence of CPT | 420,000 compounds, 15% hits | DT40 Tdp1-/- hTDP1 cells, no CPT, ATP luminescence, 48 h | Potency, µM (highest dose often 46.2 µM), inactives show at the highest dose activity change, negative = growth inhibition, actives largely listed as inhibitors | AID 686978, 2013; also: % is scaled to controls: 0 for no effect and ±100 for the full control effect; nearly all actives have a fitted effect of over 55% in size
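Luminescent ATP content (CellTiter-Glo) served as the growth readout. Knockout chicken DT40 cells expressing human TDP1 were exposed to compounds without camptothecin for a minimum 48 hr at 37 °C.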
DT40 TDP1 CPT = DT40-hTDP1 cell growth loss with CPT. chicken DT40 Tdp1-/-;hTDP1 cells + 20 nM CPT, ATP luminescence, 48 h. Potency, µM (top dose mostly 46.2 µM), without a hit: at the highest dose activity change, negative = growth inhibition, most hits filed as inhibitors. 420,000 compounds, 12% hits; also: % is scaled to controls: 0 for no effect and ±100 for the full control effect; nearly all actives have a fitted effect of over 55% in size
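Chicken DT40 Tdp1-/- cells complemented with human TDP1, 400 cells/well, exposed to compounds plus 20 nM camptothecin for at least 48 h at 37 C; viability read as ATP content by CellTiter-Glo luminescence.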
TGFb inhibitor = blocks TGF-b signaling; 410,000 compounds, 1.2% hits; HepG2 CAGA-GFP TGF-b/SMAD3 reporter, GFP fluorescence, 18 h; TGF-beta stimulated, 500 pg/mL final; Potency, µM (top dose mostly 46.1 µM), for inactives: at the top dose activity, negative = inhibition, actives largely listed as inhibitors; also: % is scaled to controls: 0 for no effect and ±100 for the full control effect; nearly all actives have a fitted effect of over 65% in size
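HEPG2 CAGA-GFP reporter cells (1000/well, DMEM with 1% FBS) received compounds, then recombinant TGF-beta at 500 pg/mL final for 18 hours at 37 degrees C. Per-cell GFP summed per well was normalised to unstimulated and stimulated DMSO controls before curve fitting.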
Starred values were filed as active, the others as inactive; i = inactive; ? = inconclusive; / = no result given; [ ] = dose if it differs, or a comment. Calls follow the shape of the dose curve; as a rule, active = well fitted curve in the direction sought with a large enough effect; inconclusive = small, poorly fitted or top-dose-only effect, or another doubt; inactive = no such curve, though single readings can be large; an effect the other way counts as inactive or inconclusive. Potency is read from the fitted curve at half-maximal effect.

SMILES	HepG2 viability	S2 tox	ATXN2 expr inh	TDP1 cell noCPT	DT40 TDP1 CPT	TGFb inhibitor
Cc1ccc(C)c(C(=O)COc2ncnc3ccccc23)c1	-25%	i	8%	?	18µM*	-17%
CC(C)CC(=O)NS(=O)(=O)c1ccc(NS(C)(=O)=O)cc1	3%	i	/	0%	-19%	9%
CC(=O)c1ccc(C(=O)NCC2Cc3cccc(-c4ncccn4)c3O2)cc1 (centres undefined)	/	i	/	-24%	3%[9.04 µM]	/
O=C(NCCc1c[nH]c2ccccc12)c1cc(S(=O)(=O)N2CCCCC2)ccc1N1CCOCC1	-18%	i	-4%	13µM*	?	10%
NC(=O)c1cc(NC(=O)c2ccc(NS(=O)(=O)c3cccs3)cc2)cc(C(N)=O)c1	11%	i	2%	-14%	-21%	-1%
CCOc1cccc(CC(=O)N2CCc3c([nH]c4ccccc34)C2c2ccc(C)cc2)c1OCC (centres undefined)	-17%	/	/	18µM*	?	-4%
O=C(NCCc1csc2nc(-c3ccccc3F)nn12)C(=O)Nc1cc(F)ccc1F	-2%	i	2%	-6%	3%	-7%
COc1ccccc1NCC(O)Cn1c2ccccc2c2ccccc21 (centres undefined)	-115%	i	-17%	?	?	13µM*
Cc1cccc(-n2c(N)cc(=O)nc2SCC(=O)Nc2ccccc2)c1	-22%	i	9%	-8%	4%	-28%
CC(C)NC(=O)NC(=O)COC(=O)c1ccc(S(=O)(=O)NCc2ccco2)cc1	2%	i	-6%	13%	17%	3%
Cc1nn2c(=O)cc(COC(=O)c3cccc(NC(=O)COc4ccccc4C)c3)nc2s1	4%	/	/	21µM*	18µM*	18%
CCC(c1nnnn1C1CCCC1)N1CCN(c2cccc(OC)c2)CC1 (centres undefined)	-8%	i	-17%	16µM*	?	22%
Cc1ccc(C(=O)c2oc3ccccc3c2NC(=O)c2cc(-c3cc(C)ccc3O)n[nH]2)cc1	0%	i	-24%	13µM*	16µM*	-11%
Cc1cc2c(cc1C)-n1nnnc1C(N1CCN(CC(=O)NC(C)C)CC1)C(=O)N2 (centres undefined)	/	/	/	-28%	?	/
O=c1c2ccccc2nc(-c2ccccc2)n1CCN1CCOCC1	-2%	i	3%	-1%	-18%	4%
O=C(NCc1ccco1)/C(=C/C=C\c1ccccc1)NC(=O)c1ccc(Br)o1	-6%	i	?	?	16µM*	-24%
COc1ccc(C2=NCCc3cc(OC)c(OC)cc32)cc1	-5%	i	-1%	21µM*	?	-8%
Cn1c(N)c(C(=O)CSc2nnc(NC3CCCCC3)s2)c(=O)n(C)c1=O	2%	i	-7%	?	?	9%
CC(C)CSCC1OC(n2cnc3c(N)nccc32)C(O)C1O (centres undefined)	-34%	i	/	21µM*	?	-30%
Cc1cc(C)c(S(=O)(=O)NCC(c2ccc(N(C)C)cc2)N2CCOCC2)c(C)c1 (centres undefined)	-27%	/	/	?	?	?
Cc1nn(C)c(C(=O)N/N=C/c2ccccn2)c1[N+](=O)[O-]	-3%	i	6%	7%	1%	-8%
CCOc1ccc(S(=O)(=O)/N=C(\N)c2ccccc2)cc1	17%	i	-22%	12µM*	23µM*	3%
CCc1cccc(NC(=O)C2CCN(C(=O)c3cnn(-c4ccccc4)c3-n3cccc3)CC2)c1	-21%	?	?	15µM*	21µM*	?
COc1cc(C(=O)NCC(c2ccc3c(c2)OCO3)N2CCN(C)CC2)cc(OC)c1OC (centres undefined)	-3%	/	/	-11%	0%	14%
O=C1S/C(=C\C=C\c2ccco2)C(=O)N1c1ccccc1	-15%	i	11%	23µM*	?	?
SMILES	HepG2 viability	S2 tox	ATXN2 expr inh	TDP1 cell noCPT	DT40 TDP1 CPT	TGFb inhibitor
COc1ccc(S(=O)(=O)c2c(Nc3c(C)cccc3C)sc(C(=O)c3ccc4c(c3)OCO4)c2N)cc1	4%	i	-7%	2.9µM*	5.2µM*	-21%
COc1ccc(/C=N/NC(=S)Nc2ccccc2[N+](=O)[O-])cc1O	-26%	?	40%	4.6µM*	6.5µM*	?
Cc1cccc(C)c1NC(=O)CSc1ncc2c(n1)-c1ccc(Cl)cc1N(Cc1ccccc1)S2(=O)=O	5%	/	/	16µM*	?	11%
Cc1ccc(NC(=S)Nc2cccc3cnccc23)cc1	-17%	?	/	16µM*	?	-30%
COc1ccc(-n2c(=S)[nH]c3cc(C(=O)NCc4ccccc4)ccc3c2=O)c(OC)c1	2%	i	1%	?	?	-4%
Cn1c(Sc2ccccc2Cl)c(C=O)c2ccccc21	-14%	?	-4%	?	?	?
COc1ccc(C2c3[nH]c4ccccc4c3C[C@H]3C(=O)N(C4CCN(Cc5ccccc5)CC4)CC(=O)N23)cc1OC (some centres undefined)	-18%	i	-27%	?	21µM*	?
Cc1cc(C)cc(NC(=O)N2CCN(C)c3ncccc32)c1	1%	i	9%	2%	9%	-20%
C/C(=N\NC(N)=O)c1cccc(Cl)c1	1%	i	-9%	-21%	?	1%
CCOC(=O)c1c(NC(=O)C2CCCN(S(=O)(=O)c3ccccc3)C2)sc2c1CCCC2 (centres undefined)	4%	i	-1%	9.2µM*	8.2µM*	-18%
O=S(=O)(c1cccs1)N1CCN(c2ncccn2)CC1	-31%	i	4%	-26%	-11%	-4%
COC(=O)Cc1c(O)ccn(CCc2ccc(S(N)(=O)=O)cc2)c1=O	-7%	i	/	?	0%	6%
